POLI inh – blocks human DNA polymerase iota activity | Q9UNA4 | Pol iota fluorescent replication assay, 10 min | Potency, µM (top dose mostly 115 µM), inactives show at the highest dose activity, negative = inhibition, most hits filed as inhibitors | actives 1% (n = 390,000) | AID 588590
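Fluorescent replication assay read twice, at 0 min and 10 min after adding 50 nM (final) substrate. Enzyme (10 nM) and compounds were first incubated 15 min at room temperature; enzyme-free buffer wells were negative controls.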
Pol beta inh – DNA polymerase beta (human) inhibition | actives 1.3% (n = 340,000) | P06746 | Pol beta primer extension/strand displacement, fluorescence kinetic | Potency, µM (doses to about 114 µM), without a hit: top-dose activity change, negative = inhibition, hits mostly inhibitors; note: % is set by controls: 0 for no effect and ±100 for the full control effect
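Homogeneous kinetic assay of primer extension and strand displacement by 10 nM Pol beta, preincubated 15 min at room temperature with compound before 50 nM substrate (final) was added. Read at 0 and 10 min; four-parameter Hill fit.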
POLH inh – DNA polymerase eta (human) inhibition | actives 1.2% (n = 390,000) | Potency, µM (highest dose often 114 µM), inactives show at the top dose activity change, negative = inhibition, most hits filed as inhibitors | recombinant Pol eta, fluorescent DNA replication assay | Q9Y253 | AID 588591; note: % is set by controls: 0 for no effect and ±100 for the full control effect
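Pol eta at 10 nM preincubated with compounds 15 min at room temperature; reaction started with fluorescent substrate (50 nM final) and read kinetically at 0 and 10 min.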
Pol kappa inh – DNA polymerase kappa (human) inhibition | purified Pol kappa, fluorescent DNA synthesis assay, 10 min | actives 0.53% (n = 400,000) | AID 588579 | Q9UBT6 | Potency, µM (doses to about 107 µM), for the others: at the highest dose activity, negative = inhibition, actives largely listed as inhibitors; note: % is set by controls: 0 for no effect and ±100 for the full control effect
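Activity was followed as the change in fluorescence between reads at 0 and 10 min after starting the reaction with 50 nM substrate. Beforehand, 10 nM polymerase had been preincubated with compound for 15 min at room temperature.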
WRN inhibitor – WRN helicase (human) inhibition. WRN helicase unwinding, fluorescent forked duplex, kinetic. Potency, µM (top dose mostly 114 µM), inactives show top-dose activity change, negative = inhibition, actives largely listed as inhibitors. Q14191. AID 651768. actives 0.46% (n = 360,000); note: % is set by controls: 0 for no effect and ±100 for the full control effect; nearly all actives have a fitted effect of over 55% in size
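Fluorescence dequenching readout, ex 525 nm/em 598 nm, kinetic mode: forked duplex DNA (100 nM final) with adjacent fluorophore and quencher unwound by WRN (20 nM final) with 2 mM ATP. Compound preincubation 15 min, room temperature.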
FEN1 inh – inhibitors of human flap endonuclease 1. P39748. Recombinant FEN1 flap cleavage, fluorescence, 15 min. Potency, µM (titrated, usually from 114 µM), without a hit: at the highest dose activity change, negative = inhibition, actives largely listed as inhibitors. actives 0.35% (n = 390,000). AID 588795; note: % is set by controls: 0 for no effect and ±100 for the full control effect; nearly all actives have a fitted effect of over 65% in size
Target sequence (P39748 whole entry, looked up): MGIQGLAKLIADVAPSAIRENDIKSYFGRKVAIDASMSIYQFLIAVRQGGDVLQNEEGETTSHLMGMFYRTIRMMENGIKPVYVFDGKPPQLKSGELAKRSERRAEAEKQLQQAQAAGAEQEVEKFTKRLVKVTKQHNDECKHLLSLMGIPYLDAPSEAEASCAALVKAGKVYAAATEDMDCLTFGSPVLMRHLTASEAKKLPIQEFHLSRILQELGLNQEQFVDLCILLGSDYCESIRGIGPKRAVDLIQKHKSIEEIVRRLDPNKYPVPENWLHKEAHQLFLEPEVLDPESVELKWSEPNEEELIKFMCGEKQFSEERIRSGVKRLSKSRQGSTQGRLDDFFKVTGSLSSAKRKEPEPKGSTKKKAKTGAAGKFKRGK
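Recombinant FEN1 (10 nM) was preincubated with pin-transferred compounds for 15 min at room temperature, then flap DNA substrate (50 nM final) was added. Plates were read at 0 and 15 min, and normalized concentration–response data were fitted to a four-parameter Hill equation.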
Numbers without * were called inactive; [ ] = another dose, or the depositor's remark. In the library only some 2.4% were active in any assay of this set; here they are far more common. Calls come from the whole dose curve; as a rule, active = well fitted curve in the direction sought with a large enough effect; inconclusive = small, poorly fitted or top-dose-only effect, or another doubt; inactive = no such curve, though single readings can be large; an effect the other way counts as inactive or inconclusive. Potency is the fitted concentration of half-maximal effect.

Results for CCc1ccccc1NC(=O)Nc1ccc2c(c1)N(CC)C(=O)c1ccccc1S2 ?
POLI inh: 23%; Pol beta inh: 1%; POLH inh: -11%; Pol kappa inh: -4%; FEN1 inh: -2%

What do the screens show for `Cc1ccc(-c2nc3s/c(=C\c4ccco4)c(=O)n3n2)cc1`?
POLI inh: 25µM*; Pol beta inh: 28µM*; POLH inh: 89µM*; Pol kappa inh: -42%; WRN inhibitor: -15%[57.1 µM]; FEN1 inh: -5%

How did CCNc1ccc(S(=O)(=O)N(C)C)cc1NCC(=O)Nc1ccc(F)c(Cl)c1 do in these assays?
POLI inh: 89µM*; Pol beta inh: -26%; POLH inh: -17%; Pol kappa inh: -10%; WRN inhibitor: -12%[57.1 µM]; FEN1 inh: -5%

How did CCC[C@H]1COCCS(=O)(=O)N1Cc1cccc(F)c1 do in these assays?
POLI inh: 29%; Pol kappa inh: -14%; FEN1 inh: -7%

Results for Cc1ccc2occ(C3N[C@H](C(=O)O)CS3)c(=O)c2c1 (some centres not stated) ?
POLI inh: 10µM*; Pol beta inh: 4%; POLH inh: inconclusive; Pol kappa inh: -9%; WRN inhibitor: -29%; FEN1 inh: 0%

What do the screens show for `CC(=O)c1cccc(NC(=O)CSc2nc(C3CC3)nc3ccccc23)c1`?
POLI inh: 25µM*; Pol beta inh: inconclusive; POLH inh: -18%; Pol kappa inh: -35%; WRN inhibitor: -28%; FEN1 inh: -23%

How did COc1ccccc1N1CCN(C(=O)Cn2ncc3c(=O)oc4ccccc4c32)CC1 do in these assays?
POLI inh: 12%; Pol beta inh: 10%; POLH inh: -10%; Pol kappa inh: -3%; FEN1 inh: 9%

What do the screens show for `CC(N)(C(=O)O)c1cccc(CC(=O)O)c1` (configuration not stated)?
Pol kappa inh: 0%[19.4 µM]

Results for O=C(/C=C/c1ccccc1Cl)c1ccccc(=O)c1O ?
POLI inh: 28µM*; Pol beta inh: 45µM*; POLH inh: inconclusive; Pol kappa inh: -22%; WRN inhibitor: -5%[11.6 µM]; FEN1 inh: -1%

What do the screens show for `Cc1ccc(S(=O)(=O)NCC(=O)OCC(=O)c2cc(C)n(-c3ccccc3)c2C)cc1`?
POLI inh: 10%; Pol beta inh: -1%; POLH inh: -10%; Pol kappa inh: -4%; WRN inhibitor: -6%; FEN1 inh: 5%

How did COc1cc(/C=C2\C(=N)N3N=C(C)SC3=NC2=O)cc(OC)c1OCCOc1ccccc1C do in these assays?
POLI inh: inconclusive; Pol beta inh: 4%; POLH inh: -9%; Pol kappa inh: -13%; WRN inhibitor: -11%; FEN1 inh: -17%

Results for Cc1ccc(C2Nc3ccc4ccccc4c3C3=C2C(=O)CC(C)(C)C3)o1 (configuration not stated) ?
POLI inh: 25%; Pol beta inh: -15%; POLH inh: -12%; Pol kappa inh: -11%; WRN inhibitor: -7%; FEN1 inh: -16%

What do the screens show for `COC(=O)Cc1cc(=O)n(-c2nc3ccccc3[nH]2)[nH]1`?
POLI inh: -12%; Pol beta inh: 79µM*; POLH inh: -15%; Pol kappa inh: -16%; WRN inhibitor: -9%; FEN1 inh: 4%

How did Cc1ccc(CCNC(=O)c2cc3c(s2)-c2c(C)cccc2OC3)cc1 do in these assays?
POLI inh: 32%; Pol beta inh: 3.5µM*; POLH inh: inconclusive; Pol kappa inh: -2%; FEN1 inh: 7%

How did O=C(NNC(=O)C1[C@H]2CCCC[C@@H]12)c1ccc(=O)oc1 (some centres not stated) do in these assays?
POLI inh: 22µM*; Pol beta inh: 79µM*; POLH inh: inconclusive; Pol kappa inh: inconclusive; WRN inhibitor: -2%[11.6 µM]; FEN1 inh: 10%

What do the screens show for `COc1ccc(-c2nc3ccc(NC(C)=O)cc3c(=O)n2Cc2cccc(Cl)c2)cc1COc1ccc(NC(C)=O)cc1`?
POLI inh: inconclusive; Pol kappa inh: inconclusive; FEN1 inh: 79µM*

What do the screens show for `CCOc1cccc(NC(=O)CSc2sc3c(O)cc(=O)[nH]c3c2C#N)c1`?
POLI inh: 1%; Pol beta inh: -20%; POLH inh: -3%; Pol kappa inh: 4%; WRN inhibitor: -36%; FEN1 inh: -14%

How did COc1ccc2c3c(cccc13)C(=O)CC2 do in these assays?
POLI inh: 132%; Pol beta inh: 16%; POLH inh: -22%; Pol kappa inh: -14%; WRN inhibitor: -33%; FEN1 inh: 50µM*

Results for Cc1ccc(S(=O)(=O)/N=C2/C=C(C3C(=O)CC(C)(C)CC3=O)C(=O)c3ccccc32)cc1 ?
POLI inh: inconclusive; Pol beta inh: inconclusive; POLH inh: -12%; Pol kappa inh: -25%; WRN inhibitor: 17µM*; FEN1 inh: -16%

How did CC(=O)Nc1ccc(NC(=O)c2cc([N+](=O)[O-])cc([N+](=O)[O-])c2)cc1 do in these assays?
POLI inh: 22%; Pol beta inh: 3%; POLH inh: -17%; Pol kappa inh: -17%; WRN inhibitor: 2%; FEN1 inh: -17%

How did CCCN(CCC)C(=O)C1CCN(c2cc(C)nc3c(-c4ccc(Cl)cc4)c(C)nn23)CC1 do in these assays?
POLI inh: 20%; Pol beta inh: inconclusive; POLH inh: -27%; Pol kappa inh: -13%; FEN1 inh: -6%

Results for Cc1cc(C(=O)CSc2nnc(-c3ccncc3)n2-c2ccccc2)c(C)n1C ?
POLI inh: 18µM*; Pol beta inh: 45µM*; POLH inh: inconclusive; Pol kappa inh: -24%; WRN inhibitor: inconclusive; FEN1 inh: 1%

Results for COc1ccc(CCNC(=O)CSc2ccsc2[N+](=O)[O-])c(OC)c1 ?
POLI inh: inconclusive; Pol beta inh: inconclusive; POLH inh: 45µM*; Pol kappa inh: -32%; WRN inhibitor: -7%[11.6 µM]; FEN1 inh: 16%
